Source: PubChem
In the library only some 2.4% were active in any assay of this set; here they are far more common.
c-Myc SMM = c-Myc (human) binding; calls only; hit rate 1.5% among 17,000; AID 624141; small molecule microarray, His-c-Myc binding, anti-His fluorescence; P01106;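 active = spot fluorescence over background with P-value below 7% in all four replicate spots, showing protein binding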;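 note: score is binary with 100 for all four spots passing and 0 otherwise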
STAT3 binder = STAT3 (human) binding. hit rate 0.2% among 17,000. Small molecule microarray, His-STAT3 binding, anti-His fluorescence. P40763. calls only;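 active = compounds whose four printed spots each show fluorescence over background unusually high for their array block, chance value under 7%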
Target sequence (P40763 whole entry, looked up): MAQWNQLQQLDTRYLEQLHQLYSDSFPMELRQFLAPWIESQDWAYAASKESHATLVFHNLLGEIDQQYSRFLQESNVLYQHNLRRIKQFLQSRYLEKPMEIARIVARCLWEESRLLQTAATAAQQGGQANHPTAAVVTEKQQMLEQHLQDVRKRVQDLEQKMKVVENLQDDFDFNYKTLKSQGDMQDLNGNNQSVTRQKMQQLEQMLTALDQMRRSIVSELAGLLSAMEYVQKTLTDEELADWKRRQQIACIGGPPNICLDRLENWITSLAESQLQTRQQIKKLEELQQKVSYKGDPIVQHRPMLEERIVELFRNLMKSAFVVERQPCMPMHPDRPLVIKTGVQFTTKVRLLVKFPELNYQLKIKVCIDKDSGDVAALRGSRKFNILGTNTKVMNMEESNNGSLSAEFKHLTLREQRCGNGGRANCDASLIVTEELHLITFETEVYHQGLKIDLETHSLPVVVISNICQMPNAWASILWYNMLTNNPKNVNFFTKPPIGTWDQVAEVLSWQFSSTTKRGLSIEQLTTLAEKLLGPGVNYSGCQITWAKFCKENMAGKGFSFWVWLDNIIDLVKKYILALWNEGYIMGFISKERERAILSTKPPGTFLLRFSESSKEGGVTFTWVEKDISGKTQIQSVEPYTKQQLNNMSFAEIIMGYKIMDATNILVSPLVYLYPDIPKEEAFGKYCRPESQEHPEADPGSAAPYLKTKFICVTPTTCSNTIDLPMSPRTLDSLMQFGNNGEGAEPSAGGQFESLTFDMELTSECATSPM
p53 mut binder = binders of human mutant p53; small molecule microarray binding, anti-GST fluorescence; calls only; hit rate 0.4% among 17,000;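 active = compounds whose four printed spots each glow above background more than chance allows, each with a p-value under 7%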
NFkB binder = binders of human NF-kappa-B p105. P19838. Small molecule microarray, anti-His fluorescence binding. calls only. hit rate 1.3% among 17,000. AID 624139;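 active = spot fluorescence over background significantly raised, with a chance value under 7% in all four replicate spots of the compound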;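 note: probe protein is his-tagged human p50 processed subunit at 1 µg/ml; raw spot fluorescence signals with no normalization applied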
Starred values were filed as active, the others as inactive.

How did COc1ccc(-n2c(SCC(=O)N3CCOCC3)nnc2-c2ccccc2)cc1 do in these assays?
c-Myc SMM: inactive; STAT3 binder: inactive; p53 mut binder: inactive; NFkB binder: inactive

What do the screens show for `C[C@H](CO)N1C[C@H](C)[C@H](CN(C)S(C)(=O)=O)OCCCC[C@H](C)Oc2ccc(NS(=O)(=O)c3ccccc3)cc2C1=O`?
c-Myc SMM: inactive; STAT3 binder: inactive; p53 mut binder: inactive; NFkB binder: active

What do the screens show for `C[C@H](CO)N1C[C@H](C)[C@@H](CN(C)Cc2ccc(C(F)(F)F)cc2)Oc2ccc(NC(=O)Cc3cn(C)c4ccccc34)cc2CC1=O`?
c-Myc SMM: active; STAT3 binder: inactive; p53 mut binder: inactive; NFkB binder: active

How did O=C1O[C@@H](c2ccccc2)[C@@H](c2ccccc2)N2[C@@H](c3ccc(OCCO)cc3)[C@]3(C(=O)Nc4ccc(C#CC5=CCCCC5)cc43)[C@@H](C(=O)N3CCCCCCC3)[C@H]12 do in these assays?
c-Myc SMM: inactive; STAT3 binder: active; p53 mut binder: active; NFkB binder: inactive

Results for CCCc1occc(=O)c1CC=O ?
c-Myc SMM: inactive; STAT3 binder: inactive; p53 mut binder: inactive; NFkB binder: inactive

Results for CCOc1cc(C(=O)O)cc(I)c1OCC(=O)O ?
c-Myc SMM: active; STAT3 binder: inactive; p53 mut binder: inactive; NFkB binder: active

How did CCn1cc(C(C)NC(=S)Nc2cccc([N+](=O)[O-])c2)c(C)n1 (configuration not stated) do in these assays?
c-Myc SMM: active; STAT3 binder: inactive; p53 mut binder: inactive; NFkB binder: inactive

Results for O=C(N[C@@H](Cc1ccccc1)Cn1cc(CN2C(=O)COC[C@H]2c2ccccc2)nn1)c1ccccc1 ?
c-Myc SMM: inactive; STAT3 binder: inactive; p53 mut binder: active; NFkB binder: inactive

What do the screens show for `COc1cc(/C=C/C(=O)OCC[N+](C)(C)C)cc(OC)c1O`?
c-Myc SMM: inactive; STAT3 binder: inactive; p53 mut binder: inactive; NFkB binder: inactive

How did C=CCN1Cc2ccccc2[C@H]2OC(c3ccc(OCCCO)cc3)=N[C@@]2(CC=C)C1=O do in these assays?
c-Myc SMM: inactive; STAT3 binder: inactive; p53 mut binder: active; NFkB binder: inactive

How did C[C@H](CO)N1C[C@H](C)[C@H](CN(C)S(=O)(=O)c2ccccc2)Oc2ncc(C#Cc3ccc(C(F)(F)F)cc3)cc2C1=O do in these assays?
c-Myc SMM: active; STAT3 binder: inactive; p53 mut binder: inactive; NFkB binder: inactive

What do the screens show for `CN(CC(N)=O)S(=O)(=O)c1ccc(F)cc1`?
c-Myc SMM: inactive; STAT3 binder: inactive; p53 mut binder: inactive; NFkB binder: inactive

Results for Cc1ccc([N+](=O)[O-])cc1NC(=O)CCN1C(=O)c2ccccc2C1=O ?
c-Myc SMM: inactive; STAT3 binder: inactive; p53 mut binder: inactive; NFkB binder: inactive

Results for C[C@H]1CCCCO[C@@H](CN(C)C(=O)C2CCCCC2)[C@@H](C)CN([C@@H](C)CO)C(=O)c2cc(NC(=O)c3ccncc3)ccc2O1 ?
c-Myc SMM: inactive; STAT3 binder: inactive; p53 mut binder: inactive; NFkB binder: inactive

How did C[C@@H]1CCCCO[C@H](CN(C)C(=O)Nc2ccc(C(F)(F)F)cc2)[C@@H](C)CN([C@@H](C)CO)C(=O)c2cc(NC(=O)Cc3ccccc3)ccc2O1 do in these assays?
c-Myc SMM: inactive; STAT3 binder: inactive; p53 mut binder: active; NFkB binder: active

Results for CCOc1ccccc1C(=O)Nc1ccc(S(=O)(=O)Nc2ccccn2)cc1 ?
c-Myc SMM: inactive; STAT3 binder: inactive; p53 mut binder: inactive; NFkB binder: inactive

Results for CCC(Sc1nc(N)cc(=O)[nH]1)C(=O)Nc1ccc2ccccc2c1 (configuration not stated) ?
c-Myc SMM: inactive; STAT3 binder: inactive; p53 mut binder: inactive; NFkB binder: inactive

What do the screens show for `O=C1NC(=O)C(c2c[nH]c3ccccc23)=C1c1c[nH]c2ccccc12`?
c-Myc SMM: inactive; STAT3 binder: inactive; p53 mut binder: inactive; NFkB binder: inactive
